This is an account of results in PubChem BioAssay (NCI).

Some test systems named below: HCT-15 colon; HT29 colon; SNB-75 CNS; SNB-19 CNS; U251 CNS; PC-3 prostate; SK-MEL-5 melanoma; UACC-62 melanoma; LOX IMVI melanoma; SK-MEL-28 melanoma.
Assay in all cases: NCI-60 one-dose screen, 48 h (100 = growth as untreated, 0 = no growth, -100 = all killed)
Conditions in all cases: 10 µM unless noted

The panel holds about 83,000 compounds, 20% with a hit somewhere; the sample as a whole holds those more often.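 In brief: 96-well plates, 48 h treatment, single concentration, percent growth endpoint.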 A number with no mark means an inactive call. The source made the active and inactive calls. Rule for the calls: active = growth percent below 10; inactive = the rest.

Regarding `COc1ccc(/C=C/C=C\C(=O)c2ccc(-n3ccnc3)cc2)cc1`, the growth with HCT-15 colon was 91.3%; in the assay with HT29 colon it was 93.4%; in the assay on SNB-75 CNS it was 90.8%; in the assay with SNB-19 CNS it was 87.6%; in the assay on U251 CNS, 83.3%; in the assay with PC-3 prostate, 88.8%. The growth in the assay with SK-MEL-5 melanoma was 88.6%; in the assay with UACC-62 melanoma, 79.1%; in the assay with LOX IMVI melanoma it was 93.5%; in the assay on SK-MEL-28 melanoma it was 104%.
Regarding `O=C(O)c1cccc(CN2CCN(c3cc4c(cc3F)c(=O)c(C(=O)O)cn4C3CC3)CC2)c1O`, the growth with HCT-15 colon is 104%; with HT29 colon it was 102%; in the assay on SNB-75 CNS it was 92.2%; in the assay on SNB-19 CNS it was 99.2%; in the assay with U251 CNS, 96.2%; in the assay on PC-3 prostate, 93.7%. The growth with SK-MEL-5 melanoma was 102%; in the assay on UACC-62 melanoma, 102%; in the assay with LOX IMVI melanoma, 97.9%; in the assay with SK-MEL-28 melanoma, 106%.
Turning to `Cc1ccc2c(c1)/C(=N\N=C/c1cn(C(C)C)c3ccccc13)C(=O)N2`, the growth was 28.6% with HCT-15 colon; 11.3% with HT29 colon; 67.3% with SNB-75 CNS; 76.5% with SNB-19 CNS; 63.6% in the assay with U251 CNS; 34.7% in the assay with PC-3 prostate. In addition, the growth in the assay with SK-MEL-5 melanoma is 66%; in the assay with UACC-62 melanoma it was 50.1%; with LOX IMVI melanoma it was 20%; in the assay with SK-MEL-28 melanoma, 73.4%.
Regarding `CC1(C)OC2[C@@H](CNC(=O)NC(=O)NC(=O)CI)O[C@@H](n3cnc4c(NC(=O)Nc5ccccc5)ncnc43)[C@H]2O1` (stereo not given in full), the growth in the assay with HCT-15 colon was 17.2%; in the assay with HT29 colon it was 9.35% (active); in the assay with SNB-75 CNS, 80.5%; in the assay on SNB-19 CNS, 94.6%; in the assay on U251 CNS, 95.5%; in the assay on PC-3 prostate, 68.3%. Besides, the growth was 103% in the assay with SK-MEL-5 melanoma, 93.8% in the assay with UACC-62 melanoma, -79.4% (active) in the assay with LOX IMVI melanoma and 97.8% in the assay with SK-MEL-28 melanoma.
Take `CC(C)(C)c1cc(C(=O)Nc2cc3ccccc3cc2C(=O)NCCN)cc(C(C)(C)C)c1`: the growth in the assay on HCT-15 colon is -83.4% (active); with HT29 colon it was -79.6% (active); in the assay on SNB-75 CNS it was -92.2% (active); in the assay with SNB-19 CNS, -69% (active); in the assay with U251 CNS, -85.4% (active); with PC-3 prostate, -93% (active). Moreover, the growth was -39.7% (active) with SK-MEL-5 melanoma, -69.4% (active) with UACC-62 melanoma, -89.9% (active) in the assay on LOX IMVI melanoma and -80.9% (active) in the assay with SK-MEL-28 melanoma.
For `c1ccc(-c2nc(N3CCCNCC3)c3nc(-c4ccccc4)oc3n2)cc1`, the growth in the assay with HCT-15 colon is -80.4% (active); in the assay on HT29 colon, -63.4% (active); with SNB-75 CNS, 53.1%; in the assay on SNB-19 CNS, 70.4%; in the assay on U251 CNS it was -90.9% (active); with PC-3 prostate it was -27.3% (active). The growth was 55.6% in the assay on SK-MEL-5 melanoma, -77.8% (active) with UACC-62 melanoma, -95.7% (active) in the assay on LOX IMVI melanoma and 83.7% in the assay on SK-MEL-28 melanoma.
With `CCN=C1C=CC(=C(c2ccc(N(CC)CC)cc2)c2ccc(N(CC)CC)cc2)c2ccccc21`, the growth with HCT-15 colon is -70.9% (active); in the assay with HT29 colon it was -59.7% (active); in the assay with SNB-75 CNS, -22% (active); with SNB-19 CNS it was -57.8% (active); in the assay on U251 CNS, -89.1% (active); in the assay on PC-3 prostate, -66.8% (active). The growth was -99.5% (active) with SK-MEL-5 melanoma, -37.4% (active) with UACC-62 melanoma, -64.6% (active) in the assay with LOX IMVI melanoma and -67.6% (active) in the assay with SK-MEL-28 melanoma.
Take `Nc1nnc(CSc2nnc3n(Cc4ccccc4)c(=O)c4c5c(sc4n23)CCCC5)s1`: the growth is 90.4% in the assay with HCT-15 colon; 102% in the assay on HT29 colon; 98.7% in the assay on SNB-75 CNS; 100% with SNB-19 CNS; 93.2% with U251 CNS; 90.6% with PC-3 prostate. Moreover, the growth in the assay on SK-MEL-5 melanoma was 105%; in the assay on UACC-62 melanoma, 82.1%; in the assay with LOX IMVI melanoma, 86%; in the assay with SK-MEL-28 melanoma, 122%.
Turning to `CC(C)(C)c1cc(C(=O)Nc2ccc(C(=O)NCCN)cc2)cc(C(C)(C)C)c1`, the growth with HCT-15 colon was 76.6%; in the assay with HT29 colon it was -21.7% (active); with SNB-75 CNS it was 55.6%; with SNB-19 CNS, 33.6%; in the assay with U251 CNS, -6.92% (active); in the assay with PC-3 prostate, 25.9%. Further, the growth is 23.8% in the assay on SK-MEL-5 melanoma, -71.8% (active) in the assay on UACC-62 melanoma, -65.5% (active) in the assay on LOX IMVI melanoma and -64.4% (active) in the assay on SK-MEL-28 melanoma.
Regarding `CN(C)Cc1ccc[nH]1`, the growth with HCT-15 colon is 102%; with HT29 colon it was 114%; in the assay with SNB-75 CNS it was 92.5%; in the assay with SNB-19 CNS it was 97.7%; in the assay with U251 CNS, 108%; with PC-3 prostate, 99.2%. In addition, the growth with SK-MEL-5 melanoma was 102%; in the assay on UACC-62 melanoma it was 91.6%; in the assay on LOX IMVI melanoma, 81.3%; in the assay with SK-MEL-28 melanoma, 107%.
Regarding `C[C@@H](NC(=O)[C@@H](CC(=O)N1CCC(N2CCCCC2)CC1)N1C(=O)[C@@H](N2C(=O)OC[C@@H]2c2ccccc2)[C@H]1/C=C/c1cccc(Cl)c1)c1ccccc1`, the growth was 32.8% in the assay on HCT-15 colon; 1.92% (active) in the assay with HT29 colon; 70.8% with SNB-75 CNS; 82.2% with SNB-19 CNS; 55.2% with U251 CNS; 56.1% with PC-3 prostate. The growth with SK-MEL-5 melanoma is -89% (active); in the assay with UACC-62 melanoma, 89.5%; with LOX IMVI melanoma, -43.2% (active); in the assay on SK-MEL-28 melanoma, -29.4% (active).
As for `CCOC(=O)CC(c1ccccc1)C(C#N)c1ccccc1` (stereo not given), the growth in the assay with HCT-15 colon was 103%; in the assay on HT29 colon it was 103%; in the assay with SNB-75 CNS, 82.1%; with SNB-19 CNS, 111%; with U251 CNS, 97.6%; in the assay on PC-3 prostate, 89.5%. Besides, the growth was 98.7% in the assay with SK-MEL-5 melanoma, 97.3% with UACC-62 melanoma, 103% with LOX IMVI melanoma and 95.5% in the assay on SK-MEL-28 melanoma.
In the case of `CCc1ccc(NC(=O)N[C@@H](Cc2cc(F)cc(F)c2)C(=O)N[C@@H]2C(=O)N3C[C@H](O)C[C@H]3C(=O)N3CCOC[C@H]3C(=O)N[C@@H](C)C(=O)N3C[C@H](C)C[C@H]3C(=O)O[C@H]2C)cc1`, the growth was 108% with HCT-15 colon; 31.2% in the assay with HT29 colon; 8.76% (active) with SNB-75 CNS; 20.2% in the assay on SNB-19 CNS; 24.8% in the assay with U251 CNS; 14.4% in the assay with PC-3 prostate. In addition, the growth in the assay on SK-MEL-5 melanoma was 85%; with UACC-62 melanoma, 29.7%; with LOX IMVI melanoma, 41.6%; with SK-MEL-28 melanoma, 39.7%.
